TDP1 block = inhibitors of human tyrosyl-DNA phosphodiesterase TDP1. Potency, µM (series often up to 130 µM), without a hit: at the highest dose activity change, negative = inhibition, most hits filed as inhibitors. recombinant TDP1, AlphaScreen DNA substrate cleavage. 350,000 tested, 0.28% active; note: nearly all actives have a fitted effect of over 40% in size
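Enzyme-compound mixtures sat 15 min at room temperature, followed by a 5 min reaction with 15 nM final substrate and 10 min with AlphaScreen beads. Recombinant human Tdp1 was used at 1 nM final.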
PLK1 PBD block = PLK1 (human) polo-box domain binding inhibition; Potency, µM, for the others: max response, negative = inhibition, hits mostly inhibitors; AID 720504; Plk1 PBD binding of FITC phosphopeptide, fluorescence polarization; P53350; 360,000 tested, 2.8% active; note: series mostly up to about 57 µM; nearly all actives have a fitted effect of over 65% in size
VDR inhibitor = vitamin D3 receptor (human) inhibition | Potency, µM, inactives show max response, negative = inhibition, most hits filed as inhibitors | AID 504847 | 400,000 tested, 0.93% active | P11473 | VDR-SRC2-3 peptide fluorescence polarization, 2 h
Target sequence (P11473 whole entry, looked up): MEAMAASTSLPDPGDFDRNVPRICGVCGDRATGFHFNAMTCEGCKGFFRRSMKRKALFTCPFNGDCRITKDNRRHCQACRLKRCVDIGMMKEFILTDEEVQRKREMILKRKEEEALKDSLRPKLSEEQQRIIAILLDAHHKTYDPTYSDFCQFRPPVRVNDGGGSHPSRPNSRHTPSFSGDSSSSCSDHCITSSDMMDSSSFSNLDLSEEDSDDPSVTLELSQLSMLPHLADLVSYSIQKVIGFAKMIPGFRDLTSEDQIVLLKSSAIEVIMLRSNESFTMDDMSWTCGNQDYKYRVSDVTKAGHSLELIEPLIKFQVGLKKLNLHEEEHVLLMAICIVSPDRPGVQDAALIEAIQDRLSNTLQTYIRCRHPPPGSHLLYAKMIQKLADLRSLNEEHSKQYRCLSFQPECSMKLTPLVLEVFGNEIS
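Compounds are added to VDR with labelled SRC2-3 coactivator peptide and held 2 h at room temperature. Inhibition of the VDR–peptide interaction is then read as a change in fluorescence polarization.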
DT40 TDP1 no CPT = qHTS for Inhibitors of human tyrosyl-DNA phosphodiesterase 1 (TDP1): qHTS in cells in absence of CPT; DT40 Tdp1-/- hTDP1 cells, no CPT, ATP luminescence, 48 h; Potency, µM (highest dose often 46.2 µM), for inactives: at the top dose activity change, negative = growth inhibition, actives largely listed as inhibitors; 420,000 tested, 15% active; note: nearly all actives have a fitted effect of over 55% in size
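A cellular qHTS used chicken DT40 cells lacking endogenous Tdp1 but carrying stably transfected human TDP1. Compounds were applied without camptothecin, and cell growth kinetics were judged by ATP-dependent luminescence after ≥48 hr.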
GCN5L2 inh = blocks human GCN5L2 histone acetyltransferase. Q92830. GCN5L2 HAT assay, ThioGlo1 CoA-SH fluorescence. Potency, µM (series often up to 58.9 µM), inactives show at the highest dose activity change, negative = inhibition, hits mostly inhibitors. 390,000 tested, 0.21% active
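GCN5L2 (20nM final) in 50mM HEPES, 0.1mM EDTA pH 7.5, 0.01% Tween-20 was preincubated 15 min at room temperature with compound, then given ThioGlo1 (50uM), H3(1-25) peptide (75uM) and acetyl-CoA (70uM); CoA-thiol fluorescence (Ex340/Em540) was read at 0 and 20 min.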
DT40 TDP1 CPT = growth inhibition of DT40 Tdp1-/-;hTDP1 cells with camptothecin (screen for TDP1 inhibitors) | chicken DT40 Tdp1-/-;hTDP1 cells + 20 nM CPT, ATP luminescence, 48 h | AID 686979 | Potency, µM (doses to about 46.2 µM), for inactives: at the top dose activity change, negative = growth inhibition, hits mostly inhibitors | 420,000 tested, 12% active; note: nearly all actives have a fitted effect of over 55% in size
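Chicken DT40 Tdp1-/- cells complemented with human TDP1, 400 cells/well, exposed to compounds plus 20 nM camptothecin for at least 48 h at 37 C; viability read as ATP content by CellTiter-Glo luminescence.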
* hit, by the source's call; ? = inconclusive; · = no result given; [ ] = remark or other dose. A selection: hits, their analogues and other compounds. The true share with any hit is near 18%. Calls come from the whole dose curve; as a rule, active = well fitted curve in the direction sought with a large enough effect; inconclusive = small, poorly fitted or top-dose-only effect, or another doubt; inactive = no such curve, though single readings can be large; an effect the other way counts as inactive or inconclusive. % is set by controls: 0 for no effect and ±100 for the full control effect; potency is the fitted concentration of half-maximal effect.

SMILES	TDP1 block	PLK1 PBD block	VDR inhibitor	DT40 TDP1 no CPT	GCN5L2 inh	DT40 TDP1 CPT
CCN(CC)C(=O)CSc1nc(N)c(C#N)c(-c2cccs2)c1C#N	-6%[56.1 µM]	-2%	-2%	-3%	2%	-10%
Cc1ccc(-c2nc3cc(C)c(Br)c(C)n3c2Cc2ccsc2)cc1	·	-1%	·	7.3µM*	·	5.2µM*
O=C(CSc1nnc(-c2ccc(Cl)cc2)n1Cc1ccco1)c1cccs1	12%	-25%	-25%	21µM*	-8%	?
O=Cc1cccc(Oc2ncccn2)c1	0%	-8%	-7%	1%	-9%	1%
COc1ccc([N+](=O)[O-])cc1N(CC(=O)NCCC1=CCCCC1)S(C)(=O)=O	4%	-13%	-15%	-22%	2%	-6%
CC(=O)Nc1ccc(Sc2ncccc2C(=O)Nc2cc(Cl)cc(Cl)c2)cn1	5%	-4%	-3%	?	-9%	?
C/C(=N\NC(=O)C1(C)CC1(Br)Br)c1cccc(NC(=O)C2CCC2)c1 (stereo unspecified)	2%	-18%	-3%	26µM*	-10%	18µM*
COc1ccc(OC)c(S(=O)(=O)N2CCC(C(=O)N3CCc4ccccc4C3)CC2)c1	11%	-1%	-7%	23µM*	?	?
Cc1ccc(NC(=O)N2CC=C(c3c[nH]c4ccccc34)CC2)cc1Cl	6%	·	18%	10µM*	1%	18µM*
CCc1ccc(CNC(=O)c2ccc(CSc3nc4ccncc4n3Cc3ccccc3)cc2)cc1	8%	·	14%	23µM*	-2%	16µM*
O=C(Nc1ncc(Cc2ccccc2Cl)s1)C1=NCCN1	7%	-12%	5%	?	1%	21µM*
C=CCOC(=O)C1=C(C)NC(SC)=C(C#N)C1c1ccc(OCC)cc1 (stereo unspecified)	-5%	6%	8%	?	-11%	?
CCC[C@H]1CN(c2ccc(Br)cc2)C(=O)[C@@H]1CC(=O)Nc1ccc(OC)cc1	·	0%	·	16µM*	·	?
COc1cccc(CNC(=O)CN2C(=O)CCn3nc(-c4cn(C)c5ccccc45)cc32)c1OC	1%	·	17%	4%	5%	-1%
COCCN1C(=O)c2[nH]nc(-c3ccccc3O)c2C1c1ccc(Cl)c(Cl)c1 (stereo unspecified)	12%	·	8%	9.2µM*	-15%	18µM*
O=C(CN1CCC(C(O)(c2ccccc2)c2ccccc2)CC1)Nc1ccccc1	6%	-5%	6%	16µM*	-16%	21µM*
N[C@H](C(=O)O)[C@@H](O)c1ccc(O)c(O)c1	·	·	·	-11%	·	?
Cc1nn(CC(=O)Nc2ccc(S(N)(=O)=O)cc2)c(=O)c2ccccc12	·	9%	7%	-4%	22%	17%
CCOC(=O)c1cc(-c2ccccc2)n(CCC(=O)NCc2ccccc2Cl)c1C	-1%	·	4%	13µM*	-4%	?
COc1ccccc1N1CCN(CC(=O)NCc2ccc(Cl)cc2)CC1	5%	-16%	-11%	?	-12%	-13%
O=C(CN1C(=O)C(c2ccc(F)cc2)=NC12CCCCCC2)Nc1ccc(F)c(Cl)c1	5%	·	0%	?	-9%	?
O=C(Nc1nc2c(F)cc(F)cc2s1)c1ccc(S(=O)(=O)N2CCc3ccccc32)cc1	3%	·	4%	?	-25%	26µM*
CCN1CCN(c2ncc3c(n2)CCN(Cc2cc(F)cc(F)c2)C3)CC1	4%	·	0%	15µM*	2%	15µM*
O=C(COC(=O)CNS(=O)(=O)c1ccc2ccccc2c1)Nc1ccccc1Sc1ccccc1	3%	0%	-10%	?	-9%	-19%
COc1ccc(NC(=O)c2c(NCc3cccc(OC)c3)sc3c2CCCC3)cc1	8%	·	5%	23µM*	-10%	?
CCOC(CCNC(=O)c1cc(-c2cccs2)nc2ccccc12)OCC	·	5%	11%	?	28%	21µM*
COc1ccc2[nH]c(CN3CCN(C(C)C)C(CCO)C3)c(C)c2c1 (stereo unspecified)	0%	0%	16%	-24%	-1%	16%

Assay outcomes (PubChem BioAssay)
